These results are taken from publication PMC7862700, “An all-to-all approach to the identification of sequence-specific readers for epigenetic DNA modifications on cytosine”.

What all share (assay): DAPPL (digital affinity profiling via proximity ligation, sequencing); 10 mM Tris-HCl pH 7.5, 50 mM NaCl, 1 mM DTT, 4% glycerol, room temperature, 30 min; GST-TFs on glutathione beads, 16-mer random dsDNA library, 0.1% formaldehyde crosslink after washing; high values mean tight binding
In test [1] the target is T1, FLI1 (Homo sapiens, UniProt Q01543 1-452).
T1 sequence: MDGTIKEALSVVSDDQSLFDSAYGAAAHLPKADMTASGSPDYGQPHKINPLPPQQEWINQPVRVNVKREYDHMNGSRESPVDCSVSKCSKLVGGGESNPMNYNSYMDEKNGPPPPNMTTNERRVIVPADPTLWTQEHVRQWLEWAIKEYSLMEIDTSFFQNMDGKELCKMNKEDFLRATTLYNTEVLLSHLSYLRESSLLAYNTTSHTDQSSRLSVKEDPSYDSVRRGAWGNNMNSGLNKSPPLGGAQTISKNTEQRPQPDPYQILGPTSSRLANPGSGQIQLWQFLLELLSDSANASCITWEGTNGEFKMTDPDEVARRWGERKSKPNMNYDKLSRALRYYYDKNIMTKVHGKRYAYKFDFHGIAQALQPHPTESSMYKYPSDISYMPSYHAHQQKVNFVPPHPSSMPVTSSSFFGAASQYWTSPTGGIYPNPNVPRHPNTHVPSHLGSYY
To be noted: protein: recombinant; tags: N-terminal GST; dsDNA, one strand shown. In outline:
(§1)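 Pools were built from human transcription factors expressed in yeast as GST fusions, captured on glutathione beads and DNA-barcoded, along with a tag-only sample. Incubation with 200 nmole of a 16-mer random double-stranded DNA library lasted 30 min at room temperature in Tris/NaCl/DTT/glycerol buffer, and was followed by washing, 0.1% formaldehyde crosslinking, proximity ligation, PCR amplification and Illumina NextSeq500 sequencing. Binding signal is the quotient of each hexamer's read frequency for a factor and its frequency for the tag-only sample.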

Test [2] concerns the target T2, ELK1 (Homo sapiens, UniProt P19419 1-428).
T2 sequence: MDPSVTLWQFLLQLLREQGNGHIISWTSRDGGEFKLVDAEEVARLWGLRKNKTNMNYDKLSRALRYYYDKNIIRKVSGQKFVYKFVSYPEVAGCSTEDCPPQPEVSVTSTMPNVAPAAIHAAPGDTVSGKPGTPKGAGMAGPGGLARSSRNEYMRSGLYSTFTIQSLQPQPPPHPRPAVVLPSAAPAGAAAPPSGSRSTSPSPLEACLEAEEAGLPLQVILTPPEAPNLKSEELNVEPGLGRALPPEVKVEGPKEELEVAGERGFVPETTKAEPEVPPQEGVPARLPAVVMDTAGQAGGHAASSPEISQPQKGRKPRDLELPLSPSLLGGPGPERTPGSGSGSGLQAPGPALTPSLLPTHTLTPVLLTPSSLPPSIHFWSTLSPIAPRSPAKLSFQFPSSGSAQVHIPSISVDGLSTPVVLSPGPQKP
To be noted: protein: recombinant; tags: N-terminal GST; dsDNA, one strand shown. In outline:
as §1

Test [3] addresses T3, GABPA (Homo sapiens, UniProt Q06546 1-454).
T3 sequence: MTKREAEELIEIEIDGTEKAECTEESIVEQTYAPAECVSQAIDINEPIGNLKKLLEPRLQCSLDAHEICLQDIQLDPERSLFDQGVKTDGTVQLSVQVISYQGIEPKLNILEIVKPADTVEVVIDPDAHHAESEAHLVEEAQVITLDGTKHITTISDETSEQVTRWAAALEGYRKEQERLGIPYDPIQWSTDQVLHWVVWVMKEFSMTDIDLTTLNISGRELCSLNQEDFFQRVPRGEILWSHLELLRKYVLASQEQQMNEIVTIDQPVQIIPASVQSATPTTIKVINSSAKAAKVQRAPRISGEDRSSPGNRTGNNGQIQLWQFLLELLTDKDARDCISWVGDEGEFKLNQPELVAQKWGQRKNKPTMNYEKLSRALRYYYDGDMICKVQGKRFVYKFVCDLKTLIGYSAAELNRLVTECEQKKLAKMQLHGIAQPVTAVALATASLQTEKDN
To be noted: protein: recombinant; tags: N-terminal GST; dsDNA, one strand shown. The method in brief:
as §1

The target of test [4] is T4, ERG (Homo sapiens, UniProt P11308 1-479).
T4 sequence: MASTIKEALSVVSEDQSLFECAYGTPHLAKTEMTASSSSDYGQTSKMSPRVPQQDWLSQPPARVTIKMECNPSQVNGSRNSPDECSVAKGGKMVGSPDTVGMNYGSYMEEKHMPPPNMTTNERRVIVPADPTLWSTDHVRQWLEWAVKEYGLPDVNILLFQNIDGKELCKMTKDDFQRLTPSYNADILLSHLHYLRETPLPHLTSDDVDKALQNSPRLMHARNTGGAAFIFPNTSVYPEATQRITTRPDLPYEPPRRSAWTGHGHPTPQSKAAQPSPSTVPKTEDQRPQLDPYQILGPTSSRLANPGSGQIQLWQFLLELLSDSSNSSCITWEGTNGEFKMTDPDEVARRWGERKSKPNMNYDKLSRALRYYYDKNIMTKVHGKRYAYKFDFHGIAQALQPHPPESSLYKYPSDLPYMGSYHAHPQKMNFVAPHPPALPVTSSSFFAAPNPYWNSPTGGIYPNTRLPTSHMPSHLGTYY
To be noted: protein: recombinant; tags: N-terminal GST; dsDNA, one strand shown. In outline: as §1

Test [5] addresses ELF1 (Homo sapiens, UniProt P32519 1-619). To be noted: protein: recombinant; tags: N-terminal GST; dsDNA, one strand shown. The method in brief:
as §1

In test [6] the target is T5, EHF (Homo sapiens, UniProt Q9NZC4 1-300).
T5 sequence: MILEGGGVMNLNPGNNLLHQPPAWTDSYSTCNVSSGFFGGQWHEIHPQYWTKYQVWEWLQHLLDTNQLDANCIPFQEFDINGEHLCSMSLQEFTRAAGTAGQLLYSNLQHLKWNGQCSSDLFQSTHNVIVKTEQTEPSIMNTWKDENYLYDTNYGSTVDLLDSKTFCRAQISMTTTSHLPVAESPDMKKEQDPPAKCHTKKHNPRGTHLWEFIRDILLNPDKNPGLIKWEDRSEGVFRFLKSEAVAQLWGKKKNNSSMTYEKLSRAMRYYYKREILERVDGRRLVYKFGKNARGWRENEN
To be noted: protein: recombinant; tags: N-terminal GST; dsDNA, one strand shown. The method in brief:
as §1

Test [7] concerns the target SPI1 (Homo sapiens, UniProt P17947 1-270). To be noted: protein: recombinant; tags: N-terminal GST; dsDNA, one strand shown. In outline: as §1
Test [8] deals with SPIB (Homo sapiens, UniProt Q01892 1-262). To be noted: protein: recombinant; tags: N-terminal GST; dsDNA, one strand shown. In outline:
as §1

In test [9] the target is T6, ELK3 (Homo sapiens, UniProt P41970 1-407).
T6 sequence: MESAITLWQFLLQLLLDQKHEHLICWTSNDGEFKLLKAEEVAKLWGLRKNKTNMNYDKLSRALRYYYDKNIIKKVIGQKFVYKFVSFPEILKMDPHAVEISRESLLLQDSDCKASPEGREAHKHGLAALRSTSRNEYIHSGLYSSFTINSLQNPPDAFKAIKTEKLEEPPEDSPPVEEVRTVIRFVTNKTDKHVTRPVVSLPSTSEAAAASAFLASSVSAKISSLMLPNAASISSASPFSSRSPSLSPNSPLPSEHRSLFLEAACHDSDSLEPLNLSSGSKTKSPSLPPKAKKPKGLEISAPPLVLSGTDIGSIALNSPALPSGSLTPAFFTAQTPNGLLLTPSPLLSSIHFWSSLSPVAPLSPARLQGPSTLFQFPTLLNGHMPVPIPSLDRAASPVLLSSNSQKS
To be noted: protein: recombinant; tags: N-terminal GST; dsDNA, one strand shown. The method in brief: as §1

The target of test [10] is T7, FEV (Homo sapiens, UniProt Q99581 1-238).
T7 sequence: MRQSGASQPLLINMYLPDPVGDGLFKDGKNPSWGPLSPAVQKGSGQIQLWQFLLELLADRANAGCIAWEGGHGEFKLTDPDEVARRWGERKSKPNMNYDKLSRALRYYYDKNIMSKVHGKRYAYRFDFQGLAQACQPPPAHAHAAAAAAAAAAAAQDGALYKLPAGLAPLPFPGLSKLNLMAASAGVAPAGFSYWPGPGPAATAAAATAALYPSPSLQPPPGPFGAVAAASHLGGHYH
To be noted: protein: recombinant; tags: N-terminal GST; dsDNA, one strand shown. In outline:
as §1

For test [11], the target named is ETV5 (Homo sapiens, UniProt P41161 1-510). To be noted: protein: recombinant; tags: N-terminal GST; dsDNA, one strand shown. The method in brief:
as §1

Test [12] addresses HSF1 (Homo sapiens, UniProt Q00613 1-529). To be noted: protein: recombinant; tags: N-terminal GST; chain copies: 3; dsDNA, one strand shown. In outline:
as §1

Test [13] concerns the target T8, SPIC (Homo sapiens, UniProt Q8N5J4 1-248).
T8 sequence: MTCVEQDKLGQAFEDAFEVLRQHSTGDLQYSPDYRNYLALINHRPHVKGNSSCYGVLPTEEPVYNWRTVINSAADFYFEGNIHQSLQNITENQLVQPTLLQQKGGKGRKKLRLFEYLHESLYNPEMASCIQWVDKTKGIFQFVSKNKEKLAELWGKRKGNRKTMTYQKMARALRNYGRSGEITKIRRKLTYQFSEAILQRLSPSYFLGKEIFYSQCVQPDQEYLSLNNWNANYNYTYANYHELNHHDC
To be noted: protein: recombinant; tags: N-terminal GST; dsDNA, one strand shown. In outline: as §1

In test [14] the target is ELF4 (Homo sapiens, UniProt Q99607 1-663). To be noted: protein: recombinant; tags: N-terminal GST; dsDNA, one strand shown. In outline: as §1
ELF4, sequence (Q99607 whole entry): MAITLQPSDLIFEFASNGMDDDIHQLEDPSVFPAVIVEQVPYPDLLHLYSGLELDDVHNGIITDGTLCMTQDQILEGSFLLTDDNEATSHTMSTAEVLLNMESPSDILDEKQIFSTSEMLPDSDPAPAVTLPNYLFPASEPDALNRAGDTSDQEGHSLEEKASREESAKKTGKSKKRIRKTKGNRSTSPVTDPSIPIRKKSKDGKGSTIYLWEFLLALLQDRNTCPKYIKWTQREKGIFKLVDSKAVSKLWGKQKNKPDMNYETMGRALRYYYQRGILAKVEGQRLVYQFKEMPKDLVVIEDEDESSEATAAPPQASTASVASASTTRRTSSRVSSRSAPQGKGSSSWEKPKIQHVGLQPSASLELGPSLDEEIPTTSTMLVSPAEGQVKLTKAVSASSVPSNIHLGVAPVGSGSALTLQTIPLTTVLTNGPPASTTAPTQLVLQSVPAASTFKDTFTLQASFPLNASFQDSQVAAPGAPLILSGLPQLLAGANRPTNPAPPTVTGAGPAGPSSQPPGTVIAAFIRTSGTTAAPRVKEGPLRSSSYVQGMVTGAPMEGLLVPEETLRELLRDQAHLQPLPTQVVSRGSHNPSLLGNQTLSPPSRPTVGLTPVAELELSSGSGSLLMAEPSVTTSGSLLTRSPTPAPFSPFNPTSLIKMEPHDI
The target in test [15] is T9, ELK4 (Homo sapiens, UniProt P28324-2 1-405).
T9 sequence: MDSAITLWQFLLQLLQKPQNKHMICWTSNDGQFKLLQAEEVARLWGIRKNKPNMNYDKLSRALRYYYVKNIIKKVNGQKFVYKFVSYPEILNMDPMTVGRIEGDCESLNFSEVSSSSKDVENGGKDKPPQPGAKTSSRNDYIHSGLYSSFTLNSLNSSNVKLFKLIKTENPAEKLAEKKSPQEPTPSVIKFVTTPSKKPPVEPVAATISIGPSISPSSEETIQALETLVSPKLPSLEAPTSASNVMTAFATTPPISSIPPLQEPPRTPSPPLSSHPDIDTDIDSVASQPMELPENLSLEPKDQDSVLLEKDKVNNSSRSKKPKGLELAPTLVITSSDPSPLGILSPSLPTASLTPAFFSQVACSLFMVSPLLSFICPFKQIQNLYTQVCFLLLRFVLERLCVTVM
To be noted: protein: recombinant; tags: N-terminal GST; dsDNA, one strand shown. In outline:
as §1

The target of test [16] is T10, ETV2 (Homo sapiens, UniProt O00321 1-342).
T10 sequence: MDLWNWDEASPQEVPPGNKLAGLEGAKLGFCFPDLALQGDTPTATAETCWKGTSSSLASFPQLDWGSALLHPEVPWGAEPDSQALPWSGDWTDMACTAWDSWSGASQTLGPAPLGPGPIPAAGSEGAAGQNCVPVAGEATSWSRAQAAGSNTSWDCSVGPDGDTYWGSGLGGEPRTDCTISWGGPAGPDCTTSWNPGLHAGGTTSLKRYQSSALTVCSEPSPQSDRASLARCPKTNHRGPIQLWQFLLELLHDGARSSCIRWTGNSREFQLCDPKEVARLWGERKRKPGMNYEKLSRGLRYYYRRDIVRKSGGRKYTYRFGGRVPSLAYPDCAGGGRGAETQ
To be noted: protein: recombinant; tags: N-terminal GST; dsDNA, one strand shown. In outline:
as §1

The target of test [17] is T11, ELF3 (Homo sapiens, UniProt P78545 1-371).
T11 sequence: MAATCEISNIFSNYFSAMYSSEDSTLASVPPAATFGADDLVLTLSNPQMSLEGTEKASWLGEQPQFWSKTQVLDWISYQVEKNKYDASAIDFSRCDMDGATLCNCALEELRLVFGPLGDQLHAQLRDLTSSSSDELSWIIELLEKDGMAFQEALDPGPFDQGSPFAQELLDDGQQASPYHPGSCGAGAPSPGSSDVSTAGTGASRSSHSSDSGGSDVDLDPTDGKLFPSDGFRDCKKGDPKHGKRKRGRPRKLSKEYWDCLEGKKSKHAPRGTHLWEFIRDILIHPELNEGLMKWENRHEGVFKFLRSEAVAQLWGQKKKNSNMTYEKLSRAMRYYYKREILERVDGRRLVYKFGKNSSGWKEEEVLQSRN
To be noted: protein: recombinant; tags: N-terminal GST; dsDNA, one strand shown. In outline: as §1

The target in test [18] is CRX (Homo sapiens, UniProt O43186 1-299). To be noted: protein: recombinant; tags: N-terminal GST; dsDNA, one strand shown. In outline:
as §1

Test [19] deals with ETV1 (Homo sapiens, UniProt P50549 1-477). To be noted: protein: recombinant; tags: N-terminal GST; dsDNA, one strand shown. The method in brief: as §1
ETV1, sequence (P50549 whole entry): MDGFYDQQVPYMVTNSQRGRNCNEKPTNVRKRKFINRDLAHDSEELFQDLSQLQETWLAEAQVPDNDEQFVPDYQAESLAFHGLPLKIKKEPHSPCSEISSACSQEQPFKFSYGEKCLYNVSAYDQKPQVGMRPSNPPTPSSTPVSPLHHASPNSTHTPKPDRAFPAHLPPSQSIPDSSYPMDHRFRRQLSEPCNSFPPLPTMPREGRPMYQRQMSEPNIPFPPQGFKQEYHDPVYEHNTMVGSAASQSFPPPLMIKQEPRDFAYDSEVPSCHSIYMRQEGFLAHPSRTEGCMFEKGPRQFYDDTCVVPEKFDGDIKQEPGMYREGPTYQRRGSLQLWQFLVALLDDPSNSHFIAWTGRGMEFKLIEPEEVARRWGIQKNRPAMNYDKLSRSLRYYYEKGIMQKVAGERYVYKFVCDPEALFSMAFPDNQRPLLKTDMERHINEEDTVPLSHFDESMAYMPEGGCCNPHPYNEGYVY

CRX, sequence (O43186 whole entry): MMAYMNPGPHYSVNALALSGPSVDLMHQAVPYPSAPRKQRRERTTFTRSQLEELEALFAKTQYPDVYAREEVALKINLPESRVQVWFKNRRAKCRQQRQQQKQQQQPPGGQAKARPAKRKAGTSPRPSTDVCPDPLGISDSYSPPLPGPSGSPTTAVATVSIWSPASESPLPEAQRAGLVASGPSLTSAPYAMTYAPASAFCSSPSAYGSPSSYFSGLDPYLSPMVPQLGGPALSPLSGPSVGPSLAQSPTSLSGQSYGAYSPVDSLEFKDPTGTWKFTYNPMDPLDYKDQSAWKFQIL
ETV5, sequence (P41161 whole entry): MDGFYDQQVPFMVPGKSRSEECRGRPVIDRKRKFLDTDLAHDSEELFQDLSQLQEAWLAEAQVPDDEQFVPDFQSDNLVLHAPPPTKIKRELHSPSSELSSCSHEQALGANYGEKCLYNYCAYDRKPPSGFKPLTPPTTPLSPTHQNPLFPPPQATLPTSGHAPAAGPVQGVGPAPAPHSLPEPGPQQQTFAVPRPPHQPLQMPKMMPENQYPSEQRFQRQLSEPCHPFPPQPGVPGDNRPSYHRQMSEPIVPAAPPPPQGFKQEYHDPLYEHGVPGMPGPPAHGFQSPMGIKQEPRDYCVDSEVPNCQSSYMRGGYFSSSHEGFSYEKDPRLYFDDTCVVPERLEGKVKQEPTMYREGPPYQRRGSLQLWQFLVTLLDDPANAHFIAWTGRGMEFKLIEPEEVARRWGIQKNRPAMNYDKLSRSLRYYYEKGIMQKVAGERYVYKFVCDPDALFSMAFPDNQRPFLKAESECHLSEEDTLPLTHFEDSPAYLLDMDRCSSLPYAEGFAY
SPIB, sequence (Q01892 whole entry): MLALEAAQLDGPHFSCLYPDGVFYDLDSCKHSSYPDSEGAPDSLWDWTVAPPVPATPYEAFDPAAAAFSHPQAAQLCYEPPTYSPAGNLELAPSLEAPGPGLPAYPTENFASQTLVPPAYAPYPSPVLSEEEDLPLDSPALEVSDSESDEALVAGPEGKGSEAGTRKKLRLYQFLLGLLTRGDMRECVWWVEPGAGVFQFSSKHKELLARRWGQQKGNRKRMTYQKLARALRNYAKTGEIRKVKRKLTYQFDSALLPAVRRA
ELF1, sequence (P32519 whole entry): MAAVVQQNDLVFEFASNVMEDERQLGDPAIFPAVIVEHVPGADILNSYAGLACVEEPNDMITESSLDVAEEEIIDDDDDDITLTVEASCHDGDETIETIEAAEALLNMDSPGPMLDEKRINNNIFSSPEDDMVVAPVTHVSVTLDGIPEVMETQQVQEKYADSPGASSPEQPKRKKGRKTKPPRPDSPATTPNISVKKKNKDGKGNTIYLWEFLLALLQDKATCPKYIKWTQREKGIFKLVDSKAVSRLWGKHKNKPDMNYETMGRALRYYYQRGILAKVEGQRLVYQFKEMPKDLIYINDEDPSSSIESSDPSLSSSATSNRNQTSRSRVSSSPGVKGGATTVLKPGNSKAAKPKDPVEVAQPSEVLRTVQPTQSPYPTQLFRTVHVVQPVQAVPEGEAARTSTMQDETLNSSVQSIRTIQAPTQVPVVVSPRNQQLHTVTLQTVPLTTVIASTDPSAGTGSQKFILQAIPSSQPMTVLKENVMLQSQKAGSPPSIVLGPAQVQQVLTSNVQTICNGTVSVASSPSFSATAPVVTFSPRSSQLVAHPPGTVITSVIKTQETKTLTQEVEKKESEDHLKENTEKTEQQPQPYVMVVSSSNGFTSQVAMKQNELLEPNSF
HSF1, sequence (Q00613 whole entry): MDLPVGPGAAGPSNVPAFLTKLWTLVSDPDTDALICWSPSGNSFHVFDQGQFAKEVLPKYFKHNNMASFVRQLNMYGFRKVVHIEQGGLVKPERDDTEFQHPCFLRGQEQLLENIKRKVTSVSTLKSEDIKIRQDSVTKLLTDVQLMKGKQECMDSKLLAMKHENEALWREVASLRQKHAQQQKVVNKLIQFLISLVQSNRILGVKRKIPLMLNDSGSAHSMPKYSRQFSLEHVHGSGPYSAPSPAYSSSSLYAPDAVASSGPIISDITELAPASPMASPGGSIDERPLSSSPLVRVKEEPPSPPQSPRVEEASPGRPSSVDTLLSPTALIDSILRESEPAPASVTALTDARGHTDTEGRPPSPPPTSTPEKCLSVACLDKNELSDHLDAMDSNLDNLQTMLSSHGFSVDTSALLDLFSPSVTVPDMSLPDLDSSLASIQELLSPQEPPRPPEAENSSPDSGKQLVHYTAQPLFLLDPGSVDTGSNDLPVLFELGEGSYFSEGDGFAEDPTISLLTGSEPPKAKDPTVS

On to CCTTCG, for which the binding signal in test [1] is 1.31 fold enrichment (6-mer frequency, TF over GST control); in test [2], 1.33 fold enrichment (6-mer frequency, TF over GST control); in test [3], 1.35 fold enrichment (6-mer frequency, TF over GST control); in test [4], 1.3 fold enrichment (6-mer frequency, TF over GST control); in test [5] it was 1.33 fold enrichment (6-mer frequency, TF over GST control); in test [6], 1.19 fold enrichment (6-mer frequency, TF over GST control). The binding signal in [7] is 1.32 fold enrichment (6-mer frequency, TF over GST control); in test [8], 1.41 fold enrichment (6-mer frequency, TF over GST control); in test [9] it was 1.65 fold enrichment (6-mer frequency, TF over GST control); in test [10] it was 1.38 fold enrichment (6-mer frequency, TF over GST control); in test [11], 1.3 fold enrichment (6-mer frequency, TF over GST control); in [12], 1.88 fold enrichment (6-mer frequency, TF over GST control). In addition, the binding signal in [13] is 1.31 fold enrichment (6-mer frequency, TF over GST control); in test [14], 1.39 fold enrichment (6-mer frequency, TF over GST control); in test [15], 1.34 fold enrichment (6-mer frequency, TF over GST control); in test [16], 1.39 fold enrichment (6-mer frequency, TF over GST control); in test [17], 1.28 fold enrichment (6-mer frequency, TF over GST control); in test [18] it was 1.28 fold enrichment (6-mer frequency, TF over GST control). Further, in [19], the binding signal was 1.5 fold enrichment (6-mer frequency, TF over GST control).
